In PubChem BioAssay AID624483 (NMMLSC, 2012) one finds fluorescence intensity data, which are given here for 60 molecules.

Hit rate of the full screen: of about 360,000 compounds, about 11,000 (3.1%) were called active. Another 2% or so got no clear call; they are omitted. The sample as a whole holds a higher share of actives than the screen did. Values without a mark were called inactive. Cut-off read from the data, not from the text of the source: active = fluorescence intensity above about 16000; inconclusive = no clear call, values can overlap the other calls; inactive = below that.

This experiment in a line: counter-screen for toxin protease inhibitors: compound fluorescence, primary screen, artefact control for toxin protease inhibitor project, biochemical, multiplex microsphere, HTS (AID 624483). To be noted: compound autofluorescence counterscreen, microsphere flow cytometry; stronger effect = higher value. In general terms: Counterscreens check selectivity or assay interference.
Regarding `Cc1noc(C)c1S(=O)(=O)N(C)C[C@H]1OCCCC[C@@H](C)Oc2ccc(NC(=O)CCCN(C)C)cc2C(=O)N([C@H](C)CO)C[C@@H]1C`, the fluorescence intensity was 3820.
As for `OCCc1ccc(NCCc2ccco2)cc1`, the figure is 6000; as for `CCN(CC)C(=O)c1ccc(NC(=O)c2cc(-n3cnnc3)ccc2Cl)cc1`, 23800 (active); as for `O=C(COC(=O)c1ccc[nH]c1=O)Nc1ccc2c(c1)OC(F)(F)O2`, 5560.
Turning to `CCC(=NCCCO)c1c(O)n(-c2ccc(OC)cc2)c(=O)[nH]c1=O`, the fluorescence intensity is 3280.
`CCN(CC)C(=O)CSc1ncnc2c1cnn2-c1ccccc1`: the fluorescence intensity was 3150.
Consider `CC1(C(=O)Nc2cccnc2)Cc2c(-c3ccccc3)ccnc2O1` (stereo not given), for which the fluorescence intensity is 2820.
In the case of `O=C(Nc1ccc(Cl)cc1)c1cc2nc(C3CC3)cc(C(F)(F)F)n2n1`, the fluorescence intensity was 11300.
`COc1ccc(Sc2ccc(NC(=O)c3cccc(Cl)c3)cc2C#N)cc1`: the fluorescence intensity is 3440.
Turning to `Cn1c(=O)c2c(nc(SCCNS(=O)(=O)c3ccccc3)n2C)n(C)c1=O`, the fluorescence intensity was 10500.
On to `Nc1ccccc1-c1nc2ccncc2[nH]1`, for which the fluorescence intensity is 3770.
As for `CCCCNC(=O)Nc1c(C)cc(SC#N)cc1C`, the figure is 2550; as for `CCCCn1nnnc1C(c1cc2ccccc2o1)N(C)Cc1ccc(Cl)c(Cl)c1` (stereo not given), 5870; as for `Cc1ccc(N(CC(=O)Nc2cccc(N(C)S(C)(=O)=O)c2)S(C)(=O)=O)cc1`, 24500 (active).
Take `COc1cccc(CSc2nc3nc(C)cc(C)n3n2)c1`: the fluorescence intensity is 3360.
The figure for `Cc1ccccc1/[N+]([O-])=C/c1ccncc1` is 3600; for `CCOc1ccc(N=Cc2c(O)n(-c3cccc(C)n3)c(=O)c3ccccc23)cc1` it is 20300 (active).
`Cc1ccccc1N1CC(c2nc3ccccc3[nH]2)CC1=O` (stereo not given): the fluorescence intensity is 20000 (active).
As for `CCOC(=O)c1c(CN2CCOCC2)n(-c2ccccc2)c2ccc(O)cc12`, the figure is 16500 (active); as for `CCCN1Cc2cccc(C(=O)NCc3ccccc3)c2C1=O`, 16800 (active).
Turning to `CCn1c(SCC(=O)c2ccc(Cl)s2)nnc1-c1cccs1`, the fluorescence intensity is 3490.
As for `COc1cc(C2C(C#N)=C(N)Oc3n[nH]c(-c4ccccn4)c32)cc(OC)c1OC` (stereo not given), the fluorescence intensity was 22700 (active).
Turning to `CCn1c(O)c(N=NC(=O)c2cccc(S(=O)(=O)N3CCCCC3)c2)c2ccccc21`, the fluorescence intensity was 2120.
Turning to `Cc1noc(C)c1COc1ccc2ccc(=O)oc2c1`, the fluorescence intensity is 3400.
For the molecule `Nc1c(C(=O)OCC(=O)Nc2ccc(OC(F)F)cc2)[nH]c(=O)[nH]c1=O`, the fluorescence intensity is 3380.
Consider `C=CCn1c(SCc2c(C)noc2C)nc2sc3c(c2c1=O)CCC(C)C3` (stereo not given), for which the fluorescence intensity was 2390.
Take `OC(c1ccccc1)c1nc(/C=C/c2ccc(C(F)(F)F)cc2)cs1` (stereo not given): the fluorescence intensity is 2820.
For the molecule `COc1ccc(CCn2c(O)c(C=NC3CC3)c(=O)[nH]c2=O)cc1OC`, the fluorescence intensity was 3180.
For the molecule `Cc1cccc(N2CCN(c3ccc(C(N)=O)cc3[N+](=O)[O-])CC2)c1C`, the fluorescence intensity is 4080.
Consider `CCC(=O)Nc1nnc(S(=O)(=O)N(CC(C)C)c2ccccc2)s1`, for which the fluorescence intensity was 3230.
As for `Cc1cccc(-c2cnc(C(O)c3ccc4ccccc4c3)[nH]2)c1` (stereo not given), the fluorescence intensity was 3610.
Turning to `Cc1ccc(S(=O)(=O)NCC(=O)N2CCOCCOCCOCCOCC2)cc1`, the fluorescence intensity is 3170.
`CC1(C(=O)Nc2ccc3c(c2)OCCO3)CCN1C(=O)Cc1cc(F)ccc1F` (stereo not given): the fluorescence intensity is 3870.
The figure for `CC(Oc1ccc2c(-c3ccccc3)cc(=O)oc2c1)C(=O)NC(Cc1c[nH]c2ccccc12)C(=O)O` (stereo not given) is 3610; for `O=C(NCCO)C(=O)NCC(c1ccc2c(c1)OCO2)N1CCN(c2ccc(F)cc2)CC1` (stereo not given) it is 5880.
For the molecule `CCCCn1nc(C(=O)N2CCc3ccccc32)c2ccccc2c1=O`, the fluorescence intensity was 23400 (active).
For `CCn1c2ccccc2c2cc(NC(=S)N3CCOCC3)ccc21`, the fluorescence intensity was 2580.
On to `COc1ccc(OC)c(NC(=O)c2cc(-c3cc(F)ccc3OCC3CCCO3)n[nH]2)c1` (stereo not given), for which the fluorescence intensity was 3690.
Turning to `CCCn1cc(SCC(N)=O)c2ccccc21`, the fluorescence intensity is 6190.
As for `COc1ccc(C2C(C#N)=C(N)Oc3n[nH]c(C)c32)cc1CN1CCN(c2ccc(F)cc2)CC1` (stereo not given), the fluorescence intensity is 24200 (active).
Regarding `C=CCn1c(SCC(=O)NCC2CCCO2)nc2sc(C)c(C)c2c1=O` (stereo not given), the fluorescence intensity is 5940.
With `O=C(c1cccc(Br)c1)N1CCN(C2=NS(=O)(=O)c3ccccc32)CC1`, the fluorescence intensity was 5480.
Regarding `Nc1nc(SC23CC4CC(CC(C4)C2)C3)ns1`, the fluorescence intensity was 3930.
`COc1ccccc1NC(=O)C1=C(C)Nc2nnnn2C1c1cccc(Br)c1` (stereo not given): the fluorescence intensity was 20400 (active).
In the case of `Cc1cc(OCC(=O)N(C)c2c(N)n(Cc3ccccc3)c(=O)[nH]c2=O)c(C(C)C)cc1Cl`, the fluorescence intensity is 5120.
On to `COc1ccc(C)cc1S(=O)(=O)N(CC(=O)Nc1cccc([N+](=O)[O-])c1)c1ccc(C)cc1`, for which the fluorescence intensity was 2390.
The figure for `COc1ccc(S(=O)(=O)NC(=O)C2(C)CCN2C(=O)c2ccccc2CCc2ccccc2)cc1` (stereo not given) is 3970.
The figure for `Cc1ccc(C(=O)NC2CCN(C(=O)N3CCOCC3)CC2)cc1` is 9950; for `CC(=O)Nc1ccc(NC(=O)c2ccc3c(c2)C(=O)N(c2ccccc2C)C3=O)cc1` it is 3300.
The figure for `CCOC(=O)c1ccc(N2C(=O)CC(N3CCN(C(=O)c4ccccc4)CC3)C2=O)cc1` (stereo not given) is 2610.
For the molecule `CN(C)c1nc(N)nc(Cn2nnc(-c3ccc(C(F)(F)F)cc3)n2)n1`, the fluorescence intensity is 5180.
Turning to `CCn1cc(C(=O)N2CC=C(c3ccccc3)CC2)c(=O)c2ccc(C)nc21`, the fluorescence intensity was 11100.
The figure for `CCc1ccc(NC(=O)CSc2nc3ccccc3c(=O)n2CCN2CCOCC2)cc1` is 23500 (active).
Consider `O=c1cc(-c2ccccc2)nc(N2CCCCC2)[nH]1`, for which the fluorescence intensity is 6120.
As for `Cc1ccc(Nc2cc(=O)n(C3CCCCC3)c(=O)[nH]2)cc1C`, the fluorescence intensity is 3080.
As to `CCOC(=O)N1CCN(C(=O)C[C@@H]2C[C@@]3(C(=O)OC)CCCCC=C3N(CCC3=CCCCC3)C2=O)CC1`, the fluorescence intensity is 5780.
For the molecule `Oc1ccc(Cl)cc1/C=N/c1nc2ccccc2[nH]1`, the fluorescence intensity is 22500 (active).
For `CCCCN(CCCC)CCNC(=O)CN1C(=O)COc2ccc(S(=O)(=O)N3CCOCC3)cc21`, the fluorescence intensity is 5470.
As for `O=C1OC(OC(=O)c2ccccc2Br)C(N2CCOCC2)=C1Cl` (stereo not given), the fluorescence intensity is 6700.
Consider `O=C(NCC1CCCO1)c1cc2c(s1)CCCC2` (stereo not given), for which the fluorescence intensity was 8290.
